Values without a mark were called inactive.
These molecules were tested on MCF10A (assay: perturbation Mahalanobis distance of morphological profile vs DMSO controls (Mahalanobis distance (SD units)); higher = stronger morphological change, active = 7 or more). Conditions: screen batch: Batch1_Mahalanobis_Distance; 72 h.
Description: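 MCF10A cells were seeded onto drugs dispensed acoustically into 384-well plates, using one dose per drug chosen from its human peak plasma concentration, and incubated for 72 h at 37 °C. Cells were stained for DNA, tubulin and mitochondria and imaged; 78 CellProfiler features were extracted, plate-normalised and compared with DMSO wells.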

In order of rising “perturbation Mahalanobis distance” value:
1. CNS(=O)(=O)Cc1ccc2[nH]cc(CCN(C)C)c2c1 [Sumatriptan] (1 µM)  1.95
2. CN(C)CC[C@@H](c1ccc(Cl)cc1)c1ccccn1 [Dexchlorpheniramine] (0.15 µM)  2.03
3. C1CNCCN1 [Piperazine Hexahydrate] (5.8 µM)  2.12
4. NC(=O)[C@@H]1CSSCCC(=O)N[C@@H](CCCCN=C(N)N)C(=O)NCC(=O)N[C@@H](CC(=O)O)C(=O)N[C@@H](Cc2c[nH]c3ccccc23)C(=O)N2CCC[C@H]2C(=O)N1 [Eptifibatide] (5.3 µM)  2.23
5. CC(C)N=C(N)/N=C(\N)Nc1ccc(Cl)cc1 [Proguanil] (3 µM)  2.24
6. C[C@]12C=CC(=O)N[C@@H]1CC[C@@H]1[C@@H]2CC[C@]2(C)[C@@H](C(=O)Nc3cc(C(F)(F)F)ccc3C(F)(F)F)CC[C@@H]12 [Dutasteride] (12 µM)  2.35
7. CCC(CC)O[C@@H]1C=C(C(=O)O)C[C@H](N)[C@H]1NC(C)=O [Oseltamivir Acid] (6.45 µM)  2.37
8. CCCc1cc(=O)[nH]c(=S)[nH]1 [Propylthiouracil] (90 µM)  2.49
9. NN1CCOC1=O [3-Amino-2-Oxazolidinone] (49 µM)  2.59
10. COc1ccccc1OCC(O)CN1CCN(CC(=O)Nc2c(C)cccc2C)CC1 (stereo not given) [Ranolazine] (37.4 µM)  2.73
11. CN(C)CCCC1(c2ccc(F)cc2)OCc2cc(C#N)ccc21 (stereo not given) [Citalopram] (3.1 µM)  2.77
12. Cc1ncc([N+](=O)[O-])n1CCO [Metronidazole] (58.4 µM)  3.04
13. C[C@@H]1O[C@@]2(CS1)CN1CCC2CC1 [Cevimeline] (1.5 µM)  3.07
14. Nc1nc(N)c2nc(-c3ccccc3)c(N)nc2n1 [Triamterene] (2 µM)  3.18
15. CN(C)[C@@H]1C(O)=C(C(N)=O)C(=O)[C@@]2(O)C(O)=C3C(=O)c4c(O)cccc4[C@@](C)(O)[C@H]3C[C@@H]12 [Tetracycline] (45 µM)  4.19
16. C[C@]12C=CC(=O)C=C1CC[C@@H]1[C@@H]2[C@@H](O)C[C@@]2(C)[C@H]1CC[C@]2(O)C(=O)CO [Prednisolone] (13.9 µM)  4.8
17. CC(N=C(NC#N)Nc1ccncc1)C(C)(C)C (stereo not given) [Pinacidil] (8.3 µM)  4.94
18. CCOC(=O)C(C)(C)Oc1ccc(Cl)cc1 [Clofibrate] (325.5 µM)  6.08

`CCn1cc(C(=O)O)c(=O)c2cc(F)c(N3CCNCC3)nc21` [Enoxacin] (62.4 µM) was tested, and the “perturbation Mahalanobis distance” value was 7.28 (active).
In the case of `O=C1c2c(O)ccc(O)c2C(=O)c2c(NCCNCCO)ccc(NCCNCCO)c21` [Mitoxantrone] (3.4 µM), the “perturbation Mahalanobis distance” value is reported as 9.47 (active).

Same assay, conditions: screen batch: Batch2_Mahalanobis_Distance; 72 h

In order of rising “perturbation Mahalanobis distance” value:
1. Cc1ncc([N+](=O)[O-])n1CCO [Metronidazole] (58.4 µM)  2.36
2. CN(C)[C@@H]1C(O)=C(C(N)=O)C(=O)[C@@]2(O)C(O)=C3C(=O)c4c(O)cccc4[C@@](C)(O)[C@H]3C[C@@H]12 [Tetracycline] (45 µM)  2.42
3. CN(C)CCCC1(c2ccc(F)cc2)OCc2cc(C#N)ccc21 (stereo not given) [Citalopram] (3.1 µM)  2.43
4. NC(=O)[C@@H]1CSSCCC(=O)N[C@@H](CCCCN=C(N)N)C(=O)NCC(=O)N[C@@H](CC(=O)O)C(=O)N[C@@H](Cc2c[nH]c3ccccc23)C(=O)N2CCC[C@H]2C(=O)N1 [Eptifibatide] (5.3 µM)  2.48
5. CCCc1cc(=O)[nH]c(=S)[nH]1 [Propylthiouracil] (90 µM)  2.52
6. CN(C)CC[C@@H](c1ccc(Cl)cc1)c1ccccn1 [Dexchlorpheniramine] (0.15 µM)  2.67
7. NN1CCOC1=O [3-Amino-2-Oxazolidinone] (49 µM)  2.76
8. C1CNCCN1 [Piperazine Hexahydrate] (5.8 µM)  2.76
9. CCOC(=O)C(C)(C)Oc1ccc(Cl)cc1 [Clofibrate] (325.5 µM)  2.81
10. C[C@]12C=CC(=O)N[C@@H]1CC[C@@H]1[C@@H]2CC[C@]2(C)[C@@H](C(=O)Nc3cc(C(F)(F)F)ccc3C(F)(F)F)CC[C@@H]12 [Dutasteride] (12 µM)  2.96
11. CCC(CC)O[C@@H]1C=C(C(=O)O)C[C@H](N)[C@H]1NC(C)=O [Oseltamivir Acid] (6.45 µM)  3.03
12. COc1ccccc1OCC(O)CN1CCN(CC(=O)Nc2c(C)cccc2C)CC1 (stereo not given) [Ranolazine] (37.4 µM)  3.08
13. CC(C)N=C(N)/N=C(\N)Nc1ccc(Cl)cc1 [Proguanil] (3 µM)  3.24
14. CNS(=O)(=O)Cc1ccc2[nH]cc(CCN(C)C)c2c1 [Sumatriptan] (1 µM)  3.35
15. C[C@@H]1O[C@@]2(CS1)CN1CCC2CC1 [Cevimeline] (1.5 µM)  3.45
16. C[C@]12C=CC(=O)C=C1CC[C@@H]1[C@@H]2[C@@H](O)C[C@@]2(C)[C@H]1CC[C@]2(O)C(=O)CO [Prednisolone] (13.9 µM)  3.8
17. CC(N=C(NC#N)Nc1ccncc1)C(C)(C)C (stereo not given) [Pinacidil] (8.3 µM)  4.16
18. Nc1nc(N)c2nc(-c3ccccc3)c(N)nc2n1 [Triamterene] (2 µM)  4.38
19. CCn1cc(C(=O)O)c(=O)c2cc(F)c(N3CCNCC3)nc21 [Enoxacin] (62.4 µM)  4.85

In the case of `O=C1c2c(O)ccc(O)c2C(=O)c2c(NCCNCCO)ccc(NCCNCCO)c21` [Mitoxantrone] (3.4 µM), the “perturbation Mahalanobis distance” value is reported as 16.4 (active).
